These results are taken from PubChem BioAssay AID764 (NMMLSC, 2007).

The whole screen tested about 190,000 compounds, of which about 220 (0.12%) were called active. Another 2% or so got no clear call; they are omitted. The sample as a whole holds a higher share of actives than the screen did. A number with no mark means an inactive call.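 The calls were made as follows: active = GTP binding at least 20 percentage points away from the 100% baseline, in either direction, so actives lie on both sides; inconclusive = Compound likely fluorescent itself, or too few beads counted; inactive = the rest.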

The assay has as its target Ras-related C3 botulinum toxin substrate 1 (Homo sapiens) (UniProt P63000). Briefly: activated Rac1 mutant nucleotide binding changes – biochemical, bead-based flow cytometry, multiplex, fluorescent GTP, primary screen (AID 764). Conditions: GST-Rac1 activated beads, at 10 µM, actives lie on both sides, 100% means binding = to untreated wells. For orientation: A flow cytometer gives signals particle by particle.
For `CC(C)(C)CN1CCNC(=O)C1CC(=O)NC1Cc2ccccc2C1` (stereo not given), the percent activity (GTP binding) is 91%. For the compound `S=C(Nc1ccc(Br)cc1Cl)N1CCC2(CC1)OCCO2`, the percent activity (GTP binding) was 98%.

As to `COC(=O)C1=C(C)NC(=O)CC1c1ccccc1OC` (stereo not given), the percent activity (GTP binding) was 99%. As to `CCn1c(CNC(=O)c2ccco2)nnc1SCC(=O)Nc1cccc(F)c1`, the percent activity (GTP binding) was 98%. `O=C(Nc1ccc(N2CCOCC2)cc1)c1ccc(-c2ccccc2[N+](=O)[O-])o1`: the percent activity (GTP binding) was 93%. Turning to `COc1cc(/C=C/C(=O)OCC(=O)NC(=O)NCc2ccccc2)ccc1OCC#N`, the percent activity (GTP binding) is 90%. On to `O=C(c1ccc2ccccc2n1)N1CCN(c2ccccc2Cl)CC1`, for which the percent activity (GTP binding) is 95%. Consider `CCOP(=O)(OCC)C(Nc1ccc([N+](=O)[O-])cc1)c1ccc(Cl)cc1` (stereo not given), for which the percent activity (GTP binding) was 92%.

Consider `Cc1ccnc(NC(=O)CCC(=O)N(CC(=O)NCCc2ccccc2)Cc2cccs2)c1`, for which the percent activity (GTP binding) was 97%. Regarding `CCOC(=O)C1=C(CC)OC(N)=C(C#N)C1c1ccc(F)cc1F` (stereo not given), the percent activity (GTP binding) is 93%. In the case of `Cc1ccc(SC(C)C(=O)NCc2ccc(F)cc2)cc1` (stereo not given), the percent activity (GTP binding) was 94%. In the case of `Cc1cc(C)c(C#N)c(N2CCC(C(N)=O)CC2)n1` it was 98%; in that of `CC1(C)OC(=O)C(=CSc2ccc(C(C)(C)C)cc2)C(=O)O1`, 96%; in that of `CN(C)S(=O)(=O)c1ccc2oc(SCC(=O)Nc3ccccc3F)nc2c1`, 95%.

`CN(C)C(CNC(=O)c1cccc(C#N)c1)c1ccco1` (stereo not given): the percent activity (GTP binding) was 97%. Then `CCOc1ccc(Br)cc1S(=O)(=O)N1CCC(C(=O)O)CC1`, with 94%; and `COc1ccc(-c2nc(N)sc2C2(O)C(=O)Nc3c(Br)cc(F)cc32)cc1OC` (stereo not given), with 95%; and `CCC(C)c1ccc(NC(=S)NCc2ccccn2)cc1` (stereo not given), with 94%. Then `CCOC(=O)C1=NOC(Cn2cc(C(C)=O)c(=O)[nH]c2=O)C1` (stereo not given), with 92%; and `COc1cc2sc(C)nc2cc1C`, with 95%; and `CCCN(CC(=O)Nc1ccccc1C)C(=O)c1cc(=O)[nH]c2ccccc12`, with 95%.

For `O=C(c1ccc(F)cc1)n1cc(C(=S)N2CCOCC2)c2ccccc21`, the percent activity (GTP binding) is 98%. In the case of `Cc1ccc(C(=O)CS(C)(=O)=O)cc1` it was 99%. As for `CCOC(=O)CNc1nc(Cl)nc(Nc2ccccc2)n1`, the percent activity (GTP binding) was 96%. As to `COC(=O)NNC1=CC(=O)CC(C)(C)C1`, the percent activity (GTP binding) was 97%. Regarding `COc1ccc(C(=O)/C=C/c2ccc(OC3CSC3)cc2)cc1`, the percent activity (GTP binding) is 95%. For the compound `CCOc1ccc(N2C(=O)Nc3ccccc3C2(O)C(=O)NCc2ccco2)cc1` (stereo not given), the percent activity (GTP binding) is 99%. As to `Cc1nc2ccccn2c1C(=O)NN=C1CCN(C)CC1`, the percent activity (GTP binding) is 98%. For `CCOC(=O)c1[nH]cnc1C(=O)Nc1ccccc1C`, the percent activity (GTP binding) was 95%. With `CCc1ccc(-n2c(SCc3cc(=O)n4cc(Br)ccc4n3)nc3[nH]ncc3c2=O)cc1`, the percent activity (GTP binding) was 94%. Consider `O=C1c2ccccc2C(=O)N1CCC(O)C[N+](=O)[O-]` (stereo not given), for which the percent activity (GTP binding) was 98%. Turning to `CCc1ccc(N2CC(O)=C(c3nc4ccccc4c(=O)[nH]3)C2=N)cc1`, the percent activity (GTP binding) is 94%. In the case of `CC(C)(C)C(=O)CSc1nc2ccccc2o1` it was 96%; in that of `COc1cc(N2C(=O)c3ccccc3C2=O)c(Cl)cc1C(=O)OCC(=O)N1CCOCC1`, 97%; in that of `Cc1ccc(NC(=O)C(=O)NCc2ccco2)c(C)c1`, 98%. With `O=C(O)c1ccc(/C=N/NC(=S)NCc2ccccc2)cc1`, the percent activity (GTP binding) was 94%.

As for `Cn1cc(CN2CCCC(CO)C2)c(-c2ccc(Oc3ccccc3)cc2)n1` (stereo not given), the percent activity (GTP binding) is 94%. On to `O=C(c1ccncc1)N1CCN(c2ccc3ccccc3n2)CC1`, for which the percent activity (GTP binding) is 98%. Consider `Cc1ccc(O)c(NC(=S)NC(=O)COc2ccc(Br)cc2)c1`, for which the percent activity (GTP binding) was 92%. On to `Brc1cc(/C=N/n2cnnc2)oc1Br`, for which the percent activity (GTP binding) was 100%. In the case of `CCS(=O)(=O)c1ccc(O)c(NC(=O)COc2ccc(Cl)cc2)c1` it was 95%. As to `CC[n+]1c(C)n(-c2ccccc2)c2ccc(NC(C)=O)cc21`, the percent activity (GTP binding) is 96%. Take `CCOC(=O)C1CCN(S(=O)(=O)c2cc(F)ccc2OC)CC1`: the percent activity (GTP binding) was 96%.

On to `CC(C(=O)NCC1CCCCC1)N(C)Cc1cccc(Cl)c1` (stereo not given), for which the percent activity (GTP binding) is 95%.

Regarding `Cn1cc(CN2CCCCC2c2ccccn2)c(-c2ccc3c(c2)OCCO3)n1` (stereo not given), the percent activity (GTP binding) is 97%.
